According to article PMC5540273 (PLoS ONE, 2017):

Key:
Settings in all cases: concentration: 1 μM, replicates: in singlicate; n = 1
CDC2L2 = tested on: CDC2L2
CDC2L5 = tested on: T1, CDC2L5
T1 construct: gene CDK13

CDK11 = tested on: T2, CDK11
T2 construct: gene CDK19

CDK2 = tested on: CDK2
CDK3 = tested on: CDK3
CDK4-cyclinD1 = tested on: CDK4-cyclinD1
CDK4-cyclinD3 = tested on: CDK4-cyclinD3
CDK4 = tested on: CDK4
CDK5 = tested on: CDK5
CDK7 = tested on: CDK7
CDK8 = tested on: CDK8
CDK9 = tested on: CDK9
CDKL1 = tested on: CDKL1
CDKL2 = tested on: CDKL2
CDKL3 = tested on: CDKL3
CDKL5 = tested on: CDKL5
CHEK1 = tested on: CHEK1
CHEK2 = tested on: CHEK2
CIT = tested on: CIT
CLK1 = tested on: CLK1
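Note: KINOMEscan kinase panel screen.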

SMILES | %Inh (CDC2L2) | %Inh (CDC2L5) | %Inh (CDK11) | %Inh (CDK2) | %Inh (CDK3) | %Inh (CDK4-cyclinD1) | %Inh (CDK4-cyclinD3) | %Inh (CDK4) | %Inh (CDK5) | %Inh (CDK7) | %Inh (CDK8) | %Inh (CDK9) | %Inh (CDKL1) | %Inh (CDKL2) | %Inh (CDKL3) | %Inh (CDKL5) | %Inh (CHEK1) | %Inh (CHEK2) | %Inh (CIT) | %Inh (CLK1)
CNc1nccc(-c2ccc3c(N)n[nH]c3c2)n1 [GSK2206003] | 17% | 0% | 0% | 23% | 19% | 7% | 0% | 31% | 0% | 23% | 32% | 11% | 18% | 17% | 0% | 0% | 0% | 51% | 86% | 97.1%
Cc1ccc(O)cc1Nc1ccnc2ccc(C(C)(C)C)cc12 [GW856805] | 15% | 36% | 21% | 7% | 0% | 12% | 24% | 25% | 0% | 42% | 0% | 12% | 24% | 0% | 17% | 10% | 9% | 3% | 25% | 0%
COc1cc(Nc2nccc(N3CCC(NC(=O)Nc4ccc5c(c4)OCO5)C3)n2)cc(OC)c1OC (stereo not drawn) [GSK1379766] | 18% | 0% | 2% | 0% | 2% | 0% | 14% | 0% | 0% | 0% | 46% | 0% | 0% | 41% | 0% | 0% | 0% | 4% | 0% | 25%
COc1ccc(NC(=O)c2ccoc2)cc1-c1ccc(C(=O)NCC2CC2)cc1 [GW810437] | 6% | 16% | 11% | 0% | 2% | 0% | 0% | 15% | 0% | 26% | 38% | 16% | 11% | 0% | 2% | 6% | 0% | 0% | 0% | 0%
CN1CCN(Cc2ccc(NC(=O)Nc3ccc(N(C)c4ccnc(Nc5ccc(CS(C)(=O)=O)cc5)n4)cc3)cc2)CC1.Cl [GW827654] | 38% | 99.8% | 60% | 16% | 0% | 50% | 97.8% | 65% | 58% | 53% | 60% | 50% | 71% | 99.8% | 99.6% | 0% | 0% | 78% | 23% | 42%
CC(C)(C)c1ccc(C(=O)Nc2cn3cc(-n4ccnc4)ccc3n2)cc1 | 1% | 7% | 1% | 12% | 0% | 0% | 0% | 0% | 8% | 4% | 5% | 3% | 29% | 0% | 18% | 7% | 0% | 0% | 44% | 92.4%
Fc1cc(Cl)ccc1Nc1ccnc2cc(-c3ccc(CN4CCSCC4)o3)ccc12 [GW560106] | 0% | 0% | 1% | 0% | 0% | 35% | 0% | 53% | 0% | 0% | 53% | 0% | 100% | 8% | 0% | 0% | 0% | 79% | 29% | 8%
COc1cccc(NC(=O)NCCNc2ccnc(Nc3ccc(F)cc3)n2)c1 [GSK1379879] | 27% | 0% | 22% | 0% | 0% | 9% | 1% | 0% | 0% | 0% | 27% | 0% | 0% | 15% | 0% | 0% | 0% | 0% | 6% | 17%
O=C(Nc1c(F)cccc1F)c1cc(C(=O)c2ccccc2F)c[nH]1 [GSK1326180] | 0% | 0% | 6% | 0% | 16% | 33% | 0% | 14% | 0% | 0% | 14% | 0% | 0% | 7% | 0% | 0% | 0% | 11% | 5% | 22%
